Data on 20 compounds can be found in PubChem BioAssay AID624088 (Broad Institute, 2012).

This assay can be described thus: beta-catenin nuclear translocation by GSK3b inhibition, dose response, orthogonal assay for GSK3b inhibitor project, cell-based, U2-OS, PathHunter, beta-gal complementation, dry powder (AID 624088). The conditions noted are these: beta-gal luminescence, 6 h; series mostly up to 26 µM.

Activity calls are given as the source filed them.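 How the source made its calls: active means fitted potency no more than ten times the top tested concentration; inactive means fitted potency more than ten times the top tested concentration.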

For the compound `COc1ccccc1C1C2=C(CCCC2=O)Nc2n[nH]c(C)c21` (stereo not given), the compound was called inactive. In the case of `COc1ccccc1C1C2=C(CC(C)(C)CC2=O)Nc2n[nH]c(-c3ccccc3)c21` (stereo not given) it was “inactive”; in that of `Cc1[nH]nc2c1[C@H](c1ccccc1C(F)(F)F)C1=C(CC(C)(C)CC1=O)N2`, “inactive”; in that of `COc1ccccc1C1C2=C(CC3(CCCCC3)CC2=O)Nc2n[nH]c(C)c21` (stereo not given), “inactive”. In the case of `COc1ccccc1C1C2=C(CC(C)(C)CC2=O)Nc2ccccc21` (stereo not given) it was “inactive”; in that of `COc1ccccc1[C@@H]1C2=C(CC(C)(C)CC2=O)Nc2n[nH]c(C)c21`, “inactive”. The value for `Cc1[nH]nc2c1C(C)C1=C(CC(C)(C)CC1=O)N2` (stereo not given) was “inactive”. As for `COc1ccccc1[C@H]1C2=C(CC(C)(C)CC2=O)Nc2n[nH]c(C(F)(F)F)c21`, the compound was called inactive. In the case of `COc1ccccc1C1C2=C(CCC(C)(C)C2=O)Nc2n[nH]c(C)c21` (stereo not given) it was “inactive”; in that of `Cc1[nH]nc2c1C(C1CC1)C1=C(CC(C)(C)CC1=O)N2` (stereo not given), “inactive”. For `COc1ccc(-c2nn(-c3ccccc3)cc2CO)cc1`, the compound was called inactive.

Turning to `COc1ccc(-c2nn(-c3ccccc3)cc2C(=O)O)cc1`, the compound was called inactive. The value for `O/N=C/c1cn(-c2ccccc2)nc1-c1ccc(Cl)cc1` was “inactive”; that for `COc1ccccc1-c1c2c(nc3n[nH]c(C)c13)CCC2=O` was “inactive”; that for `Cc1[nH]nc2c1C(C1CCCCC1)C1=C(CC(C)(C)CC1=O)N2` (stereo not given) was “inactive”. With `COc1ccccc1C1C2=C(CC(C)(C)CC2=O)Nc2onc(C)c21` (stereo not given), the call was inactive. In the case of `COc1ccccc1C1C(C(C)=O)=C(C)Nc2n[nH]c(C)c21` (stereo not given) it was “inactive”. On to `Cc1ccccc1C1C2=C(CC(C)(C)CC2=O)Nc2n[nH]c(C)c21` (stereo not given), for which the result was inactive. The value for `Cc1[nH]nc2c1C(c1ccc(C(F)(F)F)cc1)C1=C(CC(C)(C)CC1=O)N2` (stereo not given) was “inactive”; that for `Cc1[nH]nc2nc3c(cc12)C(=O)CC(C)(C)C3` was “inactive”.
